Laboratory results published in PubChem BioAssay (Tox21).
Inconclusive results are not listed. The source made the active and inactive calls. Calls come from the whole dose curve; as a rule, active = well fitted cell-killing curve with a large enough effect in the repeat runs; inconclusive = weak or mixed curves; inactive = flat fitted curve, though single readings scatter.

assay: qHTS assay to identify small molecule antagonists of the estrogen related receptor (ERR) signaling pathway - cell viability counter screen (AID 1224818); details: ERR reporter cell line viability counter screen; series mostly up to 46.1 µM; viability change, negative = cytotoxic: at the top concentration;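 note: viability measured after 17.5 h of compound exposure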
Procedure, shortened: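 ERR cells, 2,000/well; 6 h settle at 37 C/5% CO2; compound pin transfer (DMSO); 17.5 h at 37 C; CellTiter-Fluor, 30 min, fluorescence read.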
% is set by controls: 0 for no effect and ±100 for the full control effect.

SMILES	viability change, negative = cytotoxic
O=C(O)C1CCCNC1 (stereo not given)	-2.44% (inactive)
CC(=O)SC1CC2=CC(=O)CC[C@]2(C)C2CC[C@@]3(C)C(CC[C@@]34CCC(=O)O4)C12 (stereo not given in full)	-5.05% (inactive)
OCc1ccc(-c2nn(Cc3ccccc3)c3ccccc23)o1	-22.8% (inactive)
C[C@](Cc1ccc(O)c(O)c1)(NN)C(=O)O	12.4% (inactive)
CC(C)(Sc1ccc(CCN(CCCCC2CCCCC2)C(=O)NC2CCCCC2)cc1)C(=O)O	-5.04% (inactive)
Brc1cc2c(cc1[C@H]1Nc3ccccc3[C@H]3C=CC[C@H]31)OCO2	-6.99% (inactive)
CC(C)(C)c1cc(/C=C(\C#N)C(N)=S)cc(C(C)(C)C)c1O	-26.7% (inactive)
Cc1cn([C@H]2CC(N=[N+]=[N-])[C@@H](CO)O2)c(=O)[nH]c1=O (stereo not given in full)	9.49% (inactive)
N#CC(C#N)=C(N)/C(C#N)=C/c1ccc(O)cc1	3.46% (inactive)
Fc1cccc(/C=N/N=C/c2cccc(F)c2)c1	13% (inactive)
O=C(CCc1ccncc1)NNC(=O)N1Cc2ccccc2Oc2ccc(Cl)cc21	-7.45% (inactive)
CO/N=C(\C(=O)N[C@@H]1C(=O)N2C(C(=O)O)=C(CSc3nc(=O)c(O)nn3C)CSC12)c1csc(N)n1 (stereo not given in full)	5.66% (inactive)
NC(C(=O)N[C@@H]1C(=O)N2C(C(=O)O)=C(Cl)CS[C@H]12)c1ccccc1 (stereo not given in full)	4.12% (inactive)
COc1cccc(-c2cc(=O)c3ccccc3o2)c1N	-13% (inactive)
O=c1cc(-c2ccccc2F)[nH]c2cc3c(cc12)OCO3	-7.39% (inactive)
NC(=S)c1ccc[n+]([C@@H]2O[C@@H](COP(=O)([O-])OP(=O)(O)OC[C@H]3O[C@@H](n4cnc5c(N)ncnc54)[C@H](OP(=O)(O)O)C3O)C(O)C2O)c1 (stereo not given in full)	-2.64% (inactive)
C[C@H]1CC2C3CCC4=CC(=O)C=C[C@]4(C)[C@@]3(Cl)[C@@H](O)C[C@]2(C)[C@@]1(O)C(=O)CO (stereo not given in full)	1.34% (inactive)
CCC(CO)Nc1nc(NCc2ccccc2)c2ncn(C(C)C)c2n1 (stereo not given)	-18.7% (inactive)
Oc1cc(O)c2c(c1)O[C@H](c1ccc(O)c(O)c1)[C@@H](O)C2	9.08% (inactive)
O=[N+]([O-])c1ccc(CNc2nc(NCc3cccc(C(F)(F)F)c3)nc3nc[nH]c23)cc1	-15.8% (inactive)

SMILES	viability change, negative = cytotoxic
O=[N+]([O-])c1ccc(CSc2ncnc3c2ncn3[C@@H]2O[C@H](CO)C(O)[C@H]2O)cc1 (stereo not given in full)	-3.46% (inactive)
COc1cccc(OC)c1OCCNCC1COc2ccccc2O1 (stereo not given)	0.0206% (inactive)
Nc1nc(N)c2nc(CNc3ccc(C(=O)NC(CCC(=O)O)C(=O)O)cc3)cnc2n1 (stereo not given)	-11.1% (inactive)
Nc1ccc(CCNc2ncnc3c2ncn3C2OC(CO)C(O)C2O)cc1 (stereo not given)	4.37% (inactive)
CN1C2CCC1CC(OC(=O)C(O)c1ccccc1)C2 (stereo not given)	14.6% (inactive)
Cc1nn(-c2ccccc2)c(C)c1/C=N/N1CCN(Cc2ccccc2)CC1	-12.5% (inactive)
O=c1[nH]c2ccccc2c2ccccc12	-1.89% (inactive)
Cc1cccc(C#Cc2ccccc2)n1	-5.48% (inactive)
Fc1ccc2[nH]c(CN3CCN(c4ccccn4)CC3)cc2c1	-1.35% (inactive)
Nc1nc2ccc(Cl)cc2c2nc(-c3ccco3)nn12	-10.8% (inactive)
Oc1ccc(-c2nc(-c3ccc(F)cc3)c(-c3ccncc3)[nH]2)cc1	-20.9% (inactive)
CC(C)(NS(=O)(=O)c1ccc(Oc2ccc(F)cc2)cc1)C(=O)NO	-13% (inactive)
Cc1cc2c(cc1Cl)N(C(=O)Nc1ccnc3ccccc13)CC2	1.91% (inactive)
COC(=O)C1=CO[C@@H](O)[C@@H]2C(CO)=CC[C@H]12	-6.69% (inactive)
O=C(Nc1ccncc1)c1cc([N+](=O)[O-])ccc1Cl	-8.53% (inactive)
S=C(S)N1CCCC1	2.1% (inactive)
CN1CCc2ccccc2Cc2[nH]c3ccccc3c2CC1	4.16% (inactive)
COc1ccc(NC(=O)/C=C/c2ccc(Cl)cc2)cc1	-23.7% (inactive)
CC(N)=NCCCC[C@@H](N)C(=O)O	6.48% (inactive)
N[C@@H](CCC(=O)N[C@H](CSN=O)C(=O)NCC(=O)O)C(=O)O	1.88% (inactive)
